Entries with a potency or affinity are not part of this list. Activity calls are given as the source filed them.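 Rule for the calls: active = compound whose fitted concentration response curve has an R squared above 0.5; inactive = the rest.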

Among the data in PubChem BioAssay AID2428 (Vanderbilt High Throughput Screening Facility, 2010) are outcome values, retold here.

This experiment addresses Muscarinic acetylcholine receptor M3 (Homo sapiens) (UniProt P20309). Kind of experiment: human M3 receptor positive allosteric modulation, dose response, selectivity assay for M1 PAM project, cell-based, CHO-K1 hM3, Fluo-4 calcium, ACh EC20 (AID 2428).

Muscarinic acetylcholine receptor M3 (Homo sapiens), sequence (P20309 whole entry, looked up): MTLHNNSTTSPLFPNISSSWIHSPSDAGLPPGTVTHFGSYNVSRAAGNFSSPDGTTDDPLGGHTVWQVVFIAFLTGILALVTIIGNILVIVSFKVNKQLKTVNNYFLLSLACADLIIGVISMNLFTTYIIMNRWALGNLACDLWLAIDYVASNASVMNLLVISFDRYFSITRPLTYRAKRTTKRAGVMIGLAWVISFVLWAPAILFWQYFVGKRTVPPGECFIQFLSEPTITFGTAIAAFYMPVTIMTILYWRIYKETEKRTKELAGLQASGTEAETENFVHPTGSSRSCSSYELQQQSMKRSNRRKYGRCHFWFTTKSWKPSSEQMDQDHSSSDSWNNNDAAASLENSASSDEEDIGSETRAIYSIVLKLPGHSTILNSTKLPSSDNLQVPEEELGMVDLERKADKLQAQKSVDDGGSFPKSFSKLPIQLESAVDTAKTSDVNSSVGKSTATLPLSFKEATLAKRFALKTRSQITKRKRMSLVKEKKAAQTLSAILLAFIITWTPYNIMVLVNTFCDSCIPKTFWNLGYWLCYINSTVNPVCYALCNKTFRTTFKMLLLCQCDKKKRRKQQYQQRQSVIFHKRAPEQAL

For `Cc1cc(NC(=O)CS(=O)(=O)c2cn(Cc3cccc(Cl)c3)c3ccccc23)no1`, the result was inactive.
For the molecule `O=C1C(=O)N(Cc2ccc(Oc3ccccc3)cc2)c2ccc(OC(F)(F)F)cc21`, the outcome was inactive.
Take `Cn1cc(-c2ccc(CN3C(=O)C(=O)c4ccccc43)c(F)c2)cn1`: the result was inactive.
In the case of `Cn1cc(-c2cc(F)c(CN3C(=O)C(=O)c4ccccc43)c(F)c2)cn1` it was “inactive”.
On to `Cc1cc(NC(=O)CS(=O)(=O)c2cn(Cc3cccc(-c4ccn(C)n4)c3)c3ccccc23)no1`, for which the result was inactive.
Take `Cc1cc(NC(=O)CS(=O)(=O)c2cn(Cc3cc(Br)ccc3F)c3ccccc23)no1`: the result was inactive.
Consider `Cc1cc(NC(=O)CS(=O)(=O)c2cn(Cc3cccc(F)c3)c3ccccc23)no1`, for which the result was inactive.
Next, `Cc1cc(NC(=O)CS(=O)(=O)c2cn(Cc3ccccc3Cl)c3ccccc23)no1`: “inactive”.
